ELG1 DNA repair – qHTS screen for small molecules that inhibit ELG1-dependent DNA repair in human embryonic kidney (HEK293T) cells expressing luciferase-tagged ELG1; 330,000 compounds, 2.3% hits; HEK293T ELG1-luciferase reporter, luminescence, 16 h; DNA damage induced by 5-fluorouridine; Potency, µM (highest dose often 46.1 µM), for the others: top-dose activity change, negative = inhibition, most hits filed as inhibitors; AID 504467, 2011; note: potency is the fitted concentration of half-maximal effect; nearly all actives have a fitted effect of over 55% in size
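Cells (2,000 per well) received 5-fluorouridine plus test compound or DMSO and were incubated 16 hr at 37 °C, 5% CO2. Luciferase activity was read by luminescence 30 min after ONE-Glo addition; signal suppression marked inhibition of damage-induced ELG1 function.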
TDP1 cell CPT – qHTS for Inhibitors of human tyrosyl-DNA phosphodiesterase 1 (TDP1): qHTS in cells in presence of CPT; chicken DT40 Tdp1-/-;hTDP1 cells + 20 nM CPT, ATP luminescence, 48 h; Potency, µM (highest dose often 46.2 µM), for inactives: top-dose activity change, negative = growth inhibition, usual class: inhibitors; 420,000 compounds, 12% hits; AID 686979, 2013; note: potency is the fitted concentration of half-maximal effect; nearly all actives have a fitted effect of over 55% in size
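Chicken DT40 Tdp1-/- cells complemented with human TDP1, 400 cells/well, exposed to compounds plus 20 nM camptothecin for at least 48 h at 37 C; viability read as ATP content by CellTiter-Glo luminescence.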
HT1080 IDH1KD tx – qHTS for induction of synthetic lethality in tumor cells producing 2HG: qHTS for the HT-1080-IDH1KD cell line | HT-1080 IDH1 knockdown viability, ATP luminescence, 48 h | Potency, µM (series often up to 46.1 µM), without a hit: at the highest dose activity, negative = toxicity, hits mostly cytotoxic | 360,000 compounds, 2% hits | AID 686971, 2013;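 note: potency is the fitted concentration of half-maximal effect; 0% = DMSO wells and -100% = cell-free medium wells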
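Cytotoxicity counter-line: IDH1KD HT-1080, 48 h, CellTiter-Glo. Curves classed by r2, magnitude and activity.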
DT40 TDP1 no CPT – qHTS for Inhibitors of human tyrosyl-DNA phosphodiesterase 1 (TDP1): qHTS in cells in absence of CPT. DT40 Tdp1-/- hTDP1 cells, no CPT, ATP luminescence, 48 h. Potency, µM (doses to about 46.2 µM), inactives show at the top dose activity change, negative = growth inhibition, most hits filed as inhibitors. 420,000 compounds, 15% hits. AID 686978, 2013; note: potency is the fitted concentration of half-maximal effect; nearly all actives have a fitted effect of over 55% in size
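Camptothecin absent (DMSO only). Human TDP1-complemented DT40 knockout cells, 400 cells/well, 37 °C for minimum 48 hr; ATP measured via CellTiter-Glo, 30 min dark incubation, luminescence.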
IL1B secr inh – qHTS for Inhibitors of Inflammasome Signaling: IL-1-beta AlphaLISA Primary Screen. activity change, % at 57.5 µM. 360,000 compounds, 4.7% hits. THP-1 LPS/ATP IL-1B secretion, AlphaLISA, 16 h; stronger effect = lower value; in the data active = activity change below about -50%; inconclusive = mostly about -30% to -49%
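THP-1 cells pretreated 1 hr with compounds (up to 57.5 uM final), then stimulated with LPS (250 ng/mL final) plus ATP (1.25 mM final); secreted IL-1B measured by AlphaLISA after 16 hr, decreased signal indicating inhibition.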
HT1080NT lethal – qHTS for induction of synthetic lethality in tumor cells producing 2HG: qHTS for the HT-1080-NT fibrosarcoma cell line | HT-1080-NT fibrosarcoma viability, CellTiter-Glo ATP luminescence, 48 h | 360,000 compounds, 1.6% hits | Potency, µM (titrated, usually from 46.1 µM), for the others: at the top dose activity, negative = less viability, actives largely listed as cytotoxic | AID 686970, 2013;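 note: NT is the 2HG producing partner of a matched IDH1 knockdown line; potency is the fitted concentration of half-maximal effect; 0% = DMSO-treated cells and -100% = media-only wells without cells; nearly all actives have a fitted effect of over 55% in size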
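HT-1080-NT fibrosarcoma cells (2HG-overproducing), 750 cells/well in RPMI with 5% FBS, dosed after 2 h and incubated 48 h at 37C. CellTiter-Glo luminescence normalized to DMSO and no-cell wells; concentration-response curves fitted and classed.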
Active calls of the source: *; ? = inconclusive; · = no result given. Hits are enriched below; roughly 19% of the tested compounds scored in any of these assays. Unless noted, calls come from the whole dose curve; as a rule, active = well fitted curve in the direction sought with a large enough effect; inconclusive = small, poorly fitted or top-dose-only effect, or another doubt; inactive = no such curve, though single readings can be large; an effect the other way counts as inactive or inconclusive. Unless noted, % is set by controls: 0 for no effect and ±100 for the full control effect.

SMILES	ELG1 DNA repair	TDP1 cell CPT	HT1080 IDH1KD tx	DT40 TDP1 no CPT	IL1B secr inh	HT1080NT lethal
CCN(CC)C(=O)Oc1ccc2oc(=O)cc(-c3cc4cccc(OC)c4o3)c2c1	?	?	2%	-27%	-65*	15%
COc1cccc(CNc2ccc([N+](=O)[O-])cc2C)c1	10%	?	-3%	18µM*	-1	-16%
COc1cc(/C=N/NC(=O)c2ccc(C)nc2)cc([N+](=O)[O-])c1O	-14%	20%	17%	-12%	-9	13%
CC(C)CCNC(=O)C1CCN(S(=O)(=O)c2cccc3nsnc23)CC1	·	-17%	·	-9%	·	·
CC1=NN(C(=O)c2ccccc2Cl)C(O)(c2ccccc2)C1 (stereo unspecified)	6%	-7%	5%	4%	-3	3%
Cc1cnc(C(=O)N2CCN(c3ccc(C(F)(F)F)cn3)CC2)cn1	?	-1%	0%	-16%	33	0%
CCCCN1C(=O)C(O)(c2c(C)[nH]c3ccccc23)c2ccccc21 (stereo unspecified)	·	5.8µM*	·	5.8µM*	·	·
c1ccc2nc(-c3nc4ccccc4o3)ccc2c1	?	14µM*	13µM*	?	-3	10µM*
CCC1(c2ccc(F)cc2)NC(=O)N(CC(=O)c2cc(C)n(C3CC3)c2C)C1=O (stereo unspecified)	1%	?	6%	?	9	2%
c1ccc2c(Nc3ccc4c(c3)OCCO4)c3c(nc2c1)CCC3	?	23µM*	-22%	15µM*	13	-25%
CCCOc1ccc(C2C(=O)N(C3CCCCCC3)CC(=O)N2Cc2ccc(OC)cc2)cc1OC (stereo unspecified)	·	?	·	23µM*	·	·
COc1ccc(C(=O)c2oc3ccc(OC)cc3c2N)cc1	?	?	10%	16µM*	?	10%
COC(=O)c1ccc(NS(=O)(=O)c2cc(-c3cc(C)no3)ccc2OC)cc1	-12%	3.7µM*	·	2.9µM*	35	·
CC(C)c1ccccc1OCC(O)CN1CCN(S(=O)(=O)c2ccc([N+](=O)[O-])cc2)CC1 (stereo unspecified)	?	?	?	8.2µM*	-83*	-29%
CN1CC=C2C(C#N)=C(N)C(C#N)(C#N)[C@H](c3cccs3)[C@H]2C1	-11%	?	11%	15µM*	-9	1%
COc1ccc(NC(=O)N(Cc2cccs2)Cc2cc3cc4c(cc3[nH]c2=O)OCO4)cc1	21µM*	·	·	·	·	·
Cc1ccc(C(=O)C(C)OC(=O)CNS(=O)(=O)c2ccc(C)cc2)cc1 (stereo unspecified)	16%	-15%	-1%	22%	8	0%
C[C@@H]1CCCCO[C@H](CN(C)C(=O)C2CCCCC2)[C@@H](C)CN([C@H](C)CO)C(=O)c2cc(N(C)C)ccc2O1	·	?	14%	?	-17	6%
CS(=O)(=O)N1N=C(c2ccccc2)CC1c1ccc2nccnc2c1 (stereo unspecified)	13%	?	11%	26µM*	-5	13%
Cc1ccc(S(=O)(=O)NCCC(=O)N2CCN(C/C=C/c3ccccc3)CC2)cc1	-13%	?	-12%	15µM*	22	-4%
O=C(Nc1ccc(N2CCCC2)cc1)c1ccc(Br)o1	?	?	12%	?	-12	6%
CCOC(=O)C(C)Sc1nnc2ccc3ccccc3n12 (stereo unspecified)	·	-1%	·	?	·	·
CCN(CC(=O)NC(C)(C)C)C(=O)COc1c(Cl)cc(Cl)c2ccc(C)nc12	-13%	23µM*	-24%	13µM*	0	6%
C=C1CC2(OC1=O)c1ccccc1CCc1ccccc12	·	4.6µM*	5.8µM*	2.9µM*	-102*	?
CC(=O)Nc1cccc(NC(=O)CSc2cn(CC(=O)N3CCCCCC3)c3ccccc23)c1	·	18µM*	·	?	·	·
SMILES	ELG1 DNA repair	TDP1 cell CPT	HT1080 IDH1KD tx	DT40 TDP1 no CPT	IL1B secr inh	HT1080NT lethal
CCOC(=O)N1CCC(NC(=O)CN2C(=O)CCSc3ccccc32)CC1	?	1%	-2%	-7%	3	2%
CN(C)S(=O)(=O)c1cccc(COC(=O)c2ccc(Cl)cc2O)c1	-7%	?	-25%	?	32	-22%
NCCNc1ccc(C(=O)N2c3ccccc3Sc3ccccc32)cc1[N+](=O)[O-]	3%	18µM*	16µM*	18µM*	-92*	?
Cc1cc(C(=O)CN2C(=O)NC(CCS(C)(=O)=O)C2=O)c(C)n1C1CC1 (stereo unspecified)	10%	18µM*	-1%	5.8µM*	-10	-8%
COc1ccc(NC(=O)C2CC(=O)N(c3ccccc3F)C2)cc1S(=O)(=O)N1CCCCC1 (stereo unspecified)	·	-13%	10%	?	10	13%
CCOC(=O)N1CCN(CC(O)COc2ccc(C)c(C)c2)CC1 (stereo unspecified)	7%	-4%	-1%	1%	16	0%
COc1ccccc1CCn1cnc(-c2ccc(OC)c(OC)c2)c1C(C)C	·	8.2µM*	?	5.8µM*	-51*	23µM*
Cc1cc(=O)n(C(C)C(=O)NCc2ccccc2Cl)c2c1c(C)nn2-c1ccccc1 (stereo unspecified)	·	-20%	·	-10%	·	·
O=C(CNc1ccc(Br)cc1)NC(=O)NC1CCCCC1	14%	?	-8%	?	-25	-7%
COc1ccc2c(c1)cc(C(=O)N[C@H](C(=O)N1CCC(C(=O)O)CC1)C(C)C)n2C	4%	-13%	9%	13%	14	17%
COc1ccc(-c2sc3ccccc3c2-c2ccc(OCCN(C)C)cc2)cc1	?	?	?	23µM*	-27	23µM*
